Experimental data reported in PubChem BioAssay AID2012 (Sanford-Burnham Center for Chemical Genomics, 2009).
The whole screen tested about 290,000 compounds, of which about 2,700 (0.93%) were called active. The sample holds actives, similar compounds and a random draw of the others, so the mix is not that of the screen. The rule behind the calls is not given here.

Target: Eukaryotic translation initiation factor 4H (Homo sapiens) (UniProt Q15056)
Assay: eIF4H binding inhibition – biochemical, uHTS, fluorescence polarization, translation initiation inhibitor project, primary screen (AID 2012);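 note: calls also rest on retests at 20 µM and on dose response follow-up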
Settings: eIF4H fluorescence polarization binding assay, stronger effect = higher value

SMILES | inhibition (at 35 µM) | inhibition (confirmation average, at 20 µM) [%]
CC(=O)N(CN1C(=O)C2CC=CCC2C1=O)c1cccc(Cl)c1 (stereo not drawn) | 26% (inactive) | –
COC(=O)c1sccc1NC(=O)COc1ccc(Cl)cc1 | -2% (active) | 90
O=C1OC(/C=C/c2ccccc2)=NC/1=C/c1ccco1 | 76.9% (inactive) | 4.3
Cc1ccc(C)c(N2CCN(C(=O)CCCCCn3c(=S)[nH]c4ccc(N5CCOCC5)cc4c3=O)CC2)c1 | 1.4% (inactive) | –
CN(CCOc1ccccc1)C(=O)c1cc(COc2c(F)cccc2F)on1 | -0.6% (inactive) | –
CS(=O)(=O)Nc1ccccc1N=C(c1ccccc1)c1ccccc1 | 1.1% (inactive) | –
O=C(NCc1ccccc1Cl)C1CCN(S(=O)(=O)c2cccc3nonc23)CC1 | 9.7% (inactive) | –
O=C(NCCN1CCOCC1)c1ccc(/C=C2\Sc3ccccc3N(Cc3ccc(F)cc3)C2=O)cc1 | -7.3% (inactive) | –
Cc1c(C2=CCN(S(=O)(=O)c3ccc(Cl)cc3)CC2)c2ccccc2n1C | 91.5% (active) | 99.6
O=C(Cc1ccccc1)n1nc(-c2ccccc2)nc1NCc1ccco1 | -6.8% (inactive) | –
Cc1cc(=O)[nH]c(=S)[nH]1 | 2.4% (inactive) | –
CCC(NC(=O)C1CCCC1)c1ccc(C)cc1 (stereo not drawn) | -4.3% (inactive) | –
Cc1ccc(C(=O)O)cc1-c1ccc(/C=C2\SC(=O)N(CC(=O)Nc3ccc4c(c3)OCO4)C2=O)o1 | 59.7% (active) | –
Cc1ccc(N2NC(=O)/C(=C/C=C/c3ccco3)C2=O)cc1C | 45.7% (inactive) | –
COc1ccc(C2CC(c3ccc([N+](=O)[O-])cc3)=NN2C(C)=O)cc1 (stereo not drawn) | 2.5% (inactive) | –
CCc1ccc(-c2nc(SCC(=O)NC3CCCC3)n[nH]2)cc1 | 45.6% (inactive) | –
O=c1c2ccccc2ncn1/N=C/c1ccccc1 | 4.2% (inactive) | –
Cc1cc(CN(C)C(=O)c2cc(COc3ccc(C)c(C)c3)on2)n[nH]1 | -4.1% (inactive) | –
CCOc1ccc(NC(=O)c2cccc3c2C(=O)N(CC2CCCO2)C3)cc1 (stereo not drawn) | 3% (inactive) | –
C/C(=N\NC(=O)CC(C)C)c1c(C(F)(F)F)[nH]n(-c2nc3ccccc3s2)c1=O | -5.6% (inactive) | –
CCN(C(=O)C1CCCN(c2nc(-c3ccc(OC)cc3)no2)C1)c1ccc(OC)cc1 (stereo not drawn) | -11.8% (inactive) | –
COc1ccc(NC(=O)CN(C)C(=O)CNC(=O)C2CCCCC2)cc1 | -4% (inactive) | –
CC(=O)c1ccc(N2CCN(C(=O)C3CCN(S(=O)(=O)c4ccc5c(c4)CC(C)N5C(=O)C4CC4)CC3)CC2)cc1 (stereo not drawn) | -9.3% (inactive) | –
COc1ccccc1C(=O)N/C(=C/c1ccco1)C(=O)Nc1ccc(C(=O)O)cc1 | 59.8% (active) | 65.3

SMILES | inhibition (at 35 µM) | inhibition (confirmation average, at 20 µM) [%]
Cc1cc(C(=O)CSc2nc(N)cc(=O)[nH]2)c(C)n1Cc1ccco1 | 43.2% (inactive) | –
Cc1ccc(CCC(=O)Nc2ncc(Cc3cc(Cl)ccc3Cl)s2)o1 | 1.5% (inactive) | –
COc1ccccc1NC(=S)N1CCN(c2ccc(F)cc2)CC1 | -0.9% (inactive) | –
Cc1ccc(NC(=O)C(CC(=O)O)C2CCCO2)c(C)c1 (stereo not drawn) | -7% (inactive) | –
COc1ccc(NS(=O)(=O)c2ccc(N3CCOCC3)c(NC(=O)c3ccccc3Br)c2)cc1 | -4.7% (inactive) | –
COc1ccc(-c2nc3n(c(=O)c2C#N)CCS3)c(OC)c1 | 5.3% (inactive) | –
COc1ccccc1OCCCC(=O)Nc1ccc2c(c1)OCCO2 | -2.5% (inactive) | –
Cc1cc(CNC(=O)C2CCC(=O)N(CCc3ccc(Cl)cc3)C2)no1 (stereo not drawn) | -0.4% (inactive) | –
COc1ccc(-c2cc(C(=O)N(C)Cc3ccc(OC)c(OC)c3OC)c3ccccc3n2)cc1OC | 10.7% (inactive) | –
Cc1cc(C)cc(OCC(=O)NNC(=O)CCN2C(=O)c3ccccc3C2=O)c1 | 2.3% (active) | 87.4
COc1ccc(-c2nnc3n2CCCCC3)cc1 | -12.1% (inactive) | –
COc1ccccc1NC(=O)CCC(=O)OC(C)C(=O)c1ccccc1 (stereo not drawn) | 1.3% (inactive) | –
COc1ccccc1N1CC(C(=O)Nc2nnc(SCC(=O)NCC3CCCO3)s2)CC1=O (stereo not drawn) | -4% (inactive) | –
NC(=O)c1c(NC(=O)c2ccccc2)sc2c1CCCC2 | -0.5% (inactive) | –
COc1ccc(Nc2ncnc3ccc(Br)cc23)c(OC)c1 | -9.9% (inactive) | –
Cc1ccc(CN2CCNC(=O)C2CC(=O)NCc2csc(C(C)C)n2)cc1 (stereo not drawn) | -5.6% (inactive) | –
CCCc1cc(C(=O)Nc2ccc(Cl)cn2)cs1 | 2.5% (inactive) | –
CC(/C=N/NC(=O)c1cc(-c2ccc3ccccc3c2)n[nH]1)=C\c1ccco1 | 66.1% (inactive) | -19.6
CN(Cc1ccccc1)CC(O)COc1ccc(CNCc2cc3ccccc3s2)cc1 (stereo not drawn) | -2% (inactive) | –
Cn1c(=O)n(C)c2cc(C(=O)Nc3ccc4c(c3)OCO4)ccc21 | -6.6% (inactive) | –
O=c1[nH]c(=S)[nH]c2[nH]c(=S)[nH]c12 | 88.2% (active) | –
CCOC(=O)CC1(NC(=O)c2cc(COc3cncc(Cl)c3)on2)CCCCC1 | -10.4% (inactive) | –
CC(=O)c1cnc(SCC(=O)O)nc1C | -2.4% (active) | 82.3
Fc1cc(F)c2nc(Nc3nc4c(F)cccc4s3)sc2c1 | 11.5% (inactive) | –

SMILES | inhibition (at 35 µM) | inhibition (confirmation average, at 20 µM) [%]
COc1ccc(-c2nn(-c3ccccc3)cc2/C=C2/SC(=S)N(CCCC(=O)O)C2=O)c(C)c1 | 15.2% (inactive) | –
CCC(C)[C@H](NC(=O)N1CCn2c1nc1ccccc12)C(=O)NCc1ccc(OC)cc1 (stereo partly drawn) | -4.4% (inactive) | –
Cc1ccnc(NC(=O)CCNS(=O)(=O)c2ccc(C)c(C)c2)c1 | -10.9% (inactive) | –
CC(=O)Nc1ccc(/C=N/Nc2ccc(C(=O)c3c(C)cc4ccccn34)cc2[N+](=O)[O-])cc1 | 8.5% (inactive) | –
O=C(N/N=C/c1ccccc1O)C1CCCC1 | -4.4% (inactive) | –
CN1CCCC(OC(=O)COc2ccc(Br)cc2)C1 (stereo not drawn) | 99.9% (active) | 84.2
O=C(O)CC(c1ccccc1F)N1Cc2ccccc2C1=O (stereo not drawn) | 0.1% (inactive) | –
CC(C)CC(O)C1CCN(C(=O)CCc2nnc(-c3ccc4c(c3)OCO4)o2)CC1 (stereo not drawn) | 11.1% (inactive) | –
Cc1cc(/C=N/Nc2ccc([N+](=O)[O-])cn2)c(C)n1-c1cccc(C(=O)O)c1 | 54.4% (active) | –
Cc1cc(/C=C2/C(=N)N3C(=NC2=O)SN=C3S(C)(=O)=O)c(C)n1-c1ccccc1 | 93.3% (inactive) | -7.9
COc1ccc(C23NCCN2C(=O)c2ccccc23)cc1 (stereo not drawn) | -1.8% (inactive) | –
Cc1cccc(N=C2NC(=O)/C(=C/c3cn(C)c4ccccc34)S2)c1 | 2.5% (inactive) | –
O=C(O)CCC(=O)Nc1ccc(OCC2CCCO2)cc1 (stereo not drawn) | 2.6% (inactive) | –
CCCN(c1ccc(C)cc1)c1nc(=O)c2cccnc2s1 | 91.1% (active) | –
Fc1ccccc1CNC(=S)Nc1ccc(Cl)cc1 | 0.6% (active) | 106
COCC1CCN(C(=O)C2CCC(=O)N(Cc3cccc(C(F)(F)F)c3)C2)CC1 (stereo not drawn) | -2.7% (inactive) | –
CCN1CCN(CCNC(=O)c2ccc(/C=C3/Sc4ccccc4N(Cc4cccc(C)c4)C3=O)cc2)CC1 | -0.9% (active) | 95.1
COc1cccc(Nc2ncccc2C(=O)O)c1 | -3.4% (inactive) | –
CCOC(=O)N1CC=C2C(C#N)=C(N)C(C#N)(C#N)[C@H](c3cccs3)[C@H]2C1 | 63.3% (active) | –
N#CC1=C(N)Oc2c(sc3ccccc23)C1c1ccco1 (stereo not drawn) | 74% (active) | –
COC(=O)c1ccccc1NC(=O)CSc1n[nH]c(-c2ccncc2)n1 | 3.3% (inactive) | –
COc1ccc(Nc2nc(=O)[nH]nc2C)cc1 | 3.5% (inactive) | –
Cc1cc(C)n2nc(SCC(N)=O)nc2n1 | -5.6% (active) | 113
COc1ccc(-c2nonc2NC(=O)c2oc3ccc(F)cc3c2C)cc1OC | -3.8% (inactive) | –

SMILES | inhibition (at 35 µM) | inhibition (confirmation average, at 20 µM) [%]
CC(Oc1ccccc1)C(=O)Nc1c2c(nn1-c1ccccc1)CS(=O)C2 (stereo not drawn) | -8.2% (inactive) | –
O=C(Nc1ncc([N+](=O)[O-])s1)C1COc2ccccc2O1 (stereo not drawn) | -6.7% (inactive) | –
Cc1c(C(C)(C)O)[nH]c2ccc(C#N)cc12 | 2.9% (inactive) | –
O=c1[nH]c(/C=C\c2cccc(C(F)(F)F)c2)nc(O)c1[N+](=O)[O-] | 3.5% (inactive) | –
NC(=O)c1c(Nc2nc3c(F)cccc3s2)sc2c1CCCC2 | 72.6% (active) | 99.1
Cc1c(Cl)cnc(NC(=O)COC(=O)c2ccc(S(=O)(=O)NCc3ccco3)cc2)c1Cl | 58.6% (active) | 87.4
O=C(Nc1ccccc1)/C(=C\c1ccco1)NC(=O)c1ccco1 | 26.2% (inactive) | –
CC1CN(C(=O)c2ccccc2NS(=O)(=O)c2cccc([N+](=O)[O-])c2)CC(C)O1 (stereo not drawn) | -0.3% (active) | 95.9
O=C(CN1C(=O)C2C3C=CC(C3)C2C1=O)NCCc1ccccc1Cl (stereo not drawn) | -10.5% (inactive) | –
COc1ccc(-c2noc(CNC(=O)C(C)Oc3ccccc3)n2)cc1 (stereo not drawn) | -4.8% (inactive) | –
Cc1ccc(-n2nc3ccc(NC(=O)/C=C/c4ccco4)cc3n2)cc1C | 71.7% (active) | 73.8
CN(CC(=O)Nc1c(Cl)cccc1Cl)C(=O)CNC(=O)C1CCCCC1 | -8.8% (inactive) | –
Oc1ccc(N=Cc2sc3ccccc3c2Cl)cc1 | 105% (active) | 73.8
C/C(=N\Nc1ncc(Cl)cc1Cl)c1ccc(S(=O)(=O)NCc2ccco2)cc1 | -4.5% (inactive) | –
O=C(O)CCn1c(Cc2ccccc2)nc2ccccc21 | 0.7% (inactive) | –
O=C(CSc1ncn[nH]1)N/N=C/c1ccc(F)cc1 | -1.2% (inactive) | –
Cc1cc(C)c2c3c(sc2n1)C(c1ccccc1)C(C#N)=C(N)O3 (stereo not drawn) | 1% (inactive) | 28.6
CCCc1ccc(OCC(O)CN2CCN(CCO)CC2)cc1 (stereo not drawn) | -2.4% (inactive) | –
NS(=O)(=O)c1ccc(CCNC(=O)Nc2ccc(Cl)cc2)cc1 | -4.8% (inactive) | –
O=C1CCCC2=C1C(c1cccs1)CC(=O)N2c1ccc(F)cc1 (stereo not drawn) | -3.5% (inactive) | –
COC(=O)c1sccc1NC(=O)c1ccc(Cl)cc1 | -1.7% (inactive) | –
Cc1ccccc1CN1CCC(C(=O)Nc2ccc(Oc3cccnc3)cc2)CC1 | -4.5% (inactive) | –
Cc1cc(C)cc(NC(=O)CCN2C(=O)c3ccccc3C2=O)c1 | -1.3% (inactive) | –
